Test results reported in PubChem BioAssay (NCI).
This is part of a sample that, as a whole, favours compounds with a hit. Of some 83,000 tested, about 20% had one in any assay.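 The test compound was applied at a single concentration to cells in 96-well plates for 48 hours, and percent growth was recorded.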 The source made the active and inactive calls. The calls were made as follows: active = growth percent below 10; inactive = the rest.

Assays:
Assay in all cases: NCI-60 one-dose screen, 48 h (100 = growth as untreated, 0 = no growth, -100 = all killed)
Conditions in all cases: 10 µM unless noted
[1] = test system: SK-MEL-2 melanoma
[2] = test system: EKVX NSCLC
[3] = test system: SN12C renal
[4] = test system: UO-31 renal
[5] = test system: TK-10 renal
[6] = test system: ACHN renal
[7] = test system: CAKI-1 renal
[8] = test system: A498 renal
[9] = test system: CCRF-CEM leukemia
[10] = test system: MOLT-4 leukemia

Measured: growth

COc1ccc(/C=C(\C(=O)NCc2cccnc2)S(=O)(=O)c2ccccc2)cc1OC
active: [9] 9.07%
inactive: [1] 54.6% | [2] 38.9% | [3] 10.9% | [4] 38.8% | [5] 46.4% | [6] 52.8% | [7] 36.1% | [8] 51% | [10] 39.3%

O=C(Nc1cccnc1Nc1ccc(Cl)cc1)c1cn(Cc2cccc(Oc3ccccc3)c2)nn1
inactive: [1] 61.8% | [2] 53.5% | [3] 46.4% | [4] 31.9% | [5] 82.4% | [6] 55.2% | [7] 53.6% | [8] 26.6% | [9] 39% | [10] 28.8%

Nc1c(Br)cc2c(c1Br)Cc1cc([N+](=O)[O-])ccc1-2
inactive: [1] 109% | [2] 55.3% | [3] 101% | [4] 79.1% | [5] 90.6% | [6] 93.2% | [7] 98% | [8] 114% | [9] 95.7% | [10] 83.4%

O=C(C[C@]1(O)C(=O)Nc2ccc(Br)cc21)c1ccco1
inactive: [1] 94.5% | [2] 107% | [3] 90% | [4] 75.4% | [5] 125% | [6] 109% | [7] 93.4% | [8] 103% | [9] 104% | [10] 102%

Brc1ccc(Nc2nc(Nc3cnc4ccccc4c3)c3[nH]cnc3n2)cc1
inactive: [1] 78.2% | [2] 40.3% | [3] 88.3% | [4] 70.3% | [5] 113% | [6] 77.5% | [7] 82.9% | [8] 79.6% | [9] 60.6% | [10] 78.3%

C=CN(C(=O)N1CCN(c2cc3c(cc2F)c(=O)c(C(=O)O)cn3C2CC2)CC1)c1nc(-c2ccc(Cl)cc2)cs1
inactive: [1] 86.5% | [2] 81.8% | [3] 54.5% | [4] 55.9% | [5] 83.6% | [6] 70.5% | [8] 56% | [9] 33.5% | [10] 58.2%
active: [7] 2.83%

COc1ccc(/C=C2\c3cc(OC)c(OC)c(OC)c3CC[C@@H]2O)cc1F
inactive: [1] 41.6% | [2] 44.1% | [3] 53.2% | [4] 47.7% | [5] 57.9% | [6] 43% | [7] 48.4% | [9] 12.8% | [10] 21.5%
active: [8] 8.33%

C/C(=C(\c1ccc(OCCN2CCCCCC2)cc1)c1ccc(OC(=O)c2ccccc2)cc1)c1ccc(Cl)cc1
inactive: [1] 63% | [2] 68.6% | [3] 47.1% | [4] 26.7% | [5] 70.4% | [6] 77.1% | [7] 49.5% | [8] 86.9% | [9] 16%
active: [10] 8.86%

Cc1cc(=O)n(C(=S)Nc2ccc(Cl)cc2)c2cc(O)ccc12
inactive: [1] 104% | [2] 94.7% | [3] 105% | [4] 72.2% | [5] 116% | [6] 100% | [7] 85.1% | [8] 122% | [9] 110% | [10] 102%

N=C(N)c1ccc(OCCSCCOc2ccc(C(=N)N)cc2)cc1
inactive: [1] 82.5% | [2] 56.6% | [3] 37.4% | [4] 70.7% | [5] 60.8% | [6] 74.3% | [7] 51.7% | [8] 51.7% | [9] 97.6% | [10] 93.4%

CS(=O)(=O)Nc1cc(-c2ccc3ncnc(Nc4ccc5c(cnn5Cc5ccccc5F)c4)c3c2)cnc1Cl
inactive: [1] 15.3% | [2] 52.2% | [3] 23.3% | [4] 43.2% | [5] 30.6% | [6] 59% | [7] 27.3% | [9] 31.1% | [10] 16.4%
active: [8] -14.1%

Fc1cc2[nH]ncc2c2c3c(c(-c4cn[nH]c4C(F)(F)F)nc12)CCCC3
active: [1] -22.1% | [2] 8.29% | [3] 4.98% | [4] -7.31% | [5] -8.31% | [6] 0.165% | [7] -7.15% | [8] -63.9% | [9] 1.34%
inactive: [10] 10.9%

COCCn1cc(-c2nc(-c3cn(CCOC)c4ncccc34)cs2)c2cc(F)ccc21
inactive: [1] 73.8% | [2] 23.2% | [3] 82.3% | [4] 68.3% | [5] 28.2% | [6] 76.7% | [7] 86.4% | [8] 73.3% | [9] 72.5% | [10] 68.9%

COc1cccc(CNc2c3ccccc3nc3ccccc23)c1OC
inactive: [1] 79.2% | [2] 36.3% | [3] 30.9% | [4] 25.2% | [5] 59.5% | [6] 21.1% | [7] 33.7% | [9] 39.5% | [10] 17.9%
active: [8] -4.13%

C=C(C)[C@@H]1CC[C@]2(C)[C@H](C=CC3=C4C[C@@](C)(CO)CC[C@]4(C)CC[C@]32C)[C@@]1(C)CCCN
active: [1] -52.5% | [3] -13.4% | [5] -68.4% | [6] -94.9% | [7] -81.6% | [9] 0.791% | [10] -10.5%
inactive: [2] 42.5% | [4] 47.2% | [8] 68.3%

Cn1c(C#N)ccc1-c1ccc(F)c(NC(=O)c2ccc(F)cc2)c1
inactive: [1] 60.3% | [2] 82.2% | [3] 82.2% | [4] 64% | [5] 86% | [6] 84.4% | [7] 73.9% | [8] 73.3% | [9] 68.8% | [10] 47.6%

O=C(/C=C/c1ccccc1)c1cccc2ccccc12
active: [1] 5.16% | [9] 3.83% | [10] 6.46%
inactive: [2] 65.1% | [3] 46.3% | [4] 46.9% | [5] 22.5% | [6] 43.1% | [7] 40.7% | [8] 50.1%

CC1(C)CC[C@]23CC[C@]4(C)[C@H](CC[C@@H]5[C@@]6(C)C/C(=C/O)C(=O)C(C)(C)[C@@H]6CC[C@]54C)[C@H]2[C@H]1OC3
inactive: [1] 108% | [2] 98.4% | [3] 99.2% | [4] 85% | [5] 113% | [6] 110% | [7] 91.1% | [8] 105% | [9] 99.5% | [10] 97.7%

Ic1ccc(Nc2nc3nonc3nc2Nc2ccc(I)cc2)cc1
active: [1] -55.2% | [2] 4.77% | [3] 7.43% | [4] -0.338% | [5] 2.2% | [6] 4.88% | [7] 7.67% | [8] -22% | [9] -1.76% | [10] -29%

COc1cc(-c2nccc3[nH]c(-c4cccc5[nH]ccc45)nc23)cc(OC)c1OC
active: [8] -6.89%
inactive: [1] 35.8% | [2] 46.3% | [3] 40.9% | [4] 34% | [5] 34.7% | [6] 17% | [7] 31.4% | [9] 11.7% | [10] 19.9%

Cc1ccc2c(c1)nc(C)n2-c1ncnc2c1CC(C)c1cc(O)ccc1N2C (stereo not given)
inactive: [1] 21.4% | [2] 44.2% | [3] 52.3% | [4] 47.9% | [5] 56.1% | [6] 49.5% | [7] 42.4% | [10] 13.4%
active: [8] 6.65% | [9] 9.39%

COC(=O)c1sccc1-c1cc(O)c(C(=O)Nc2ccccc2)s1
inactive: [1] 104% | [2] 71.9% | [3] 105% | [4] 69.9% | [5] 121% | [6] 94% | [7] 86.4% | [8] 115% | [9] 101% | [10] 96.9%

COc1ccc(C2[C@@H](c3ccccc3)C(=O)N2c2cc(OC)c(OC)c(OC)c2)cc1F (stereo not given in full)
active: [1] 2.73% | [8] 2.92% | [9] 6.85% | [10] 5.7%
inactive: [2] 34.7% | [3] 32.6% | [4] 38% | [5] 43.7% | [6] 34.2% | [7] 30.8%

O=C(CN1C(=O)S/C(=C\C(Cl)=C\c2ccccc2)C1=O)NC1CCS(=O)(=O)C1 (stereo not given)
inactive: [1] 85% | [2] 82.4% | [3] 79.7% | [4] 65.6% | [5] 64% | [6] 46.8% | [7] 78.1% | [8] 99.7% | [9] 12.3% | [10] 40.7%

CC(C)=CC(=O)N[C@H]1CC[C@]2(C)C3CC[C@]4(C)C(C(C)N(C)C)=CCC4C3CCC2[C@H]1O (stereo not given in full)
active: [4] -48%
inactive: [1] 106% | [2] 57.7% | [3] 70.1% | [5] 85.7% | [6] 58.6% | [7] 79.4% | [8] 66.1% | [9] 13.4% | [10] 48.1%

c1ccc(-c2ccc3c(c2)C2(CCNCC2)CN3)cc1
inactive: [1] 93.4% | [2] 75.9% | [3] 98.7% | [4] 66.1% | [5] 125% | [6] 93% | [7] 93% | [8] 104% | [9] 112% | [10] 85.7%
